# Data from PubChem BioAssay (Tox21).
# Records with an inconclusive call do not appear. A number with no mark means an inactive call. Active and inactive are the calls of the source. Calls follow the shape of the dose curve; as a rule, active = well fitted cell-killing curve with a large enough effect in the repeat runs; inconclusive = weak or mixed curves, or effect the other way; inactive = flat fitted curve, though single readings scatter.
# Test: cAMP Responsive Elements (CRE) small molecule antagonists, cell-based qHTS assay: qHTS cell viability counter screen (AID 2060913); also: nearly all actives have a fitted effect of over 40% in size
# Settings: CRE-bla HEK293T viability, CellTiter-Glo luminescence, 5 h; series mostly up to 92.4 µM; viability change, negative = cytotoxic: at the top concentration
# Procedure, shortened: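 Steps: cells plated and held 18 hrs at 37 C/5% CO2; compounds and NKH477 (0.25 uM final) added; 3 hrs incubation; reporter substrate read; CellTiter-Glo added to measure cytotoxicity by luminescence.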
# % is scaled to controls: 0 for no effect and ±100 for the full control effect; potency is read from the fitted curve at half-maximal effect.
SMILES,Potency,"viability change, negative = cytotoxic"
CC1=C(C(=O)Nc2ccccc2)SCCO1,inactive,–
CCOC(=O)CC(SP(=S)(OC)OC)C(=O)OCC (stereo not given),inactive,–
COP(=S)(OC)Oc1ccc(Sc2ccc(OP(=S)(OC)OC)cc2)cc1,inactive,–
O=c1oc2ccccc2c(O)c1C(CC(O)c1ccc(-c2ccc(Br)cc2)cc1)c1ccccc1 (stereo not given),inactive,–
CCC1(CC)C(=O)C=CNC1=O,–,-0.632% [at 42.5 µM]
C[C@@H]1O[C@@H](O[C@@H]2C=C3CC[C@@H]4[C@H](CC[C@]5(C)[C@@H](c6ccc(=O)oc6)CC[C@]45O)[C@@]3(C)CC2)[C@H](O)[C@H](O)[C@H]1O,0.0188 µM (active),–
ClC1=C(Cl)[C@]2(Cl)[C@@H]3[C@H]4C[C@H]([C@@H]5O[C@H]45)[C@@H]3[C@@]1(Cl)C2(Cl)Cl,–,-11.9%
[Hg+2].[I-].[I-],54.5 µM (active),–
COS(=O)(=O)c1ccc(C)cc1,–,2.31%
ClC(Cl)=C(Cl)Cl,–,-4.4%
Brc1ccc(Oc2ccc(Br)cc2Br)c(Br)c1,–,-14.9%
ClCC(Cl)Cl,–,-7.41%
CC(C)Br,–,-7.96%
[CH3][Sn]([Cl])([Cl])[Cl],inactive,–
CC(C)N(C(=O)CCl)c1ccccc1,inactive,–
CC1(C)C(C=C(Cl)Cl)C1C(=O)OC(C#N)c1ccc(F)c(Oc2ccccc2)c1 (stereo not given),–,-13.8%
C=CCc1ccc(OC)cc1,inactive,–
COC(=O)C(c1ccccc1)C1CCCCN1 (stereo not given),–,-4.23%
CCOP(=S)(OCC)Oc1cnc2ccccc2n1,inactive,–
CC(C)N(C(=O)COc1nnc(C(F)(F)F)s1)c1ccc(F)cc1,–,9.74%

SMILES,Potency,"viability change, negative = cytotoxic"
O=C(CCl)NCO,–,4.02%
Clc1ccc(Cl)c(Cl)c1,inactive,–
O=C1CN=C(c2ccccc2)c2cc([N+](=O)[O-])ccc2N1,–,-0.073% [at 42.5 µM]
CN1CCN(C(=O)O[C@H]2c3nccnc3C(=O)N2c2ccc(Cl)cn2)CC1,–,6.3% [at 42.5 µM]
CC(COc1ccc(Oc2ccccc2)cc1)Oc1ccccn1 (stereo not given),–,-2.94%
CC1(C)[C@H](C(=O)O[C@H](C#N)c2cccc(Oc3ccccc3)c2)[C@@H]1/C=C(\Cl)C(F)(F)F,inactive,–
C=CC(=O)OCCCCCC(C)C,inactive,–
CNCC(=O)c1ccc(O)c(O)c1,–,5.69% [at 42.5 µM]
CCCCCl,–,0.482%
Oc1cc(Cl)c(Cl)cc1Cl,inactive,–
CC(C)(OOC(C)(C)c1ccccc1)c1ccccc1,inactive,–
CC(C)C(Nc1ccc(C(F)(F)F)cc1Cl)C(=O)OC(C#N)c1cccc(Oc2ccccc2)c1 (stereo not given),–,-19.5%
c1ccc(Nc2ccc(Nc3ccccc3)cc2)cc1,–,-5.39%
CN(C)CCN(C)C,–,-4.28%
CCCC[n+]1cccc(C)c1,inactive,–
CN1C2CCC(C)(C)C1CC(OC(=O)C(O)(c1cccs1)c1cccs1)C2 (stereo not given),–,-3.24% [at 42.5 µM]
O=NN1CCNCC1,–,-7.15%
C=CCOC(=O)C(C)(C)OC(=O)c1cc(-n2c(=O)cc(C(F)(F)F)n(C)c2=O)ccc1Cl,–,3.15%
C[C@]12CC[C@@H](O)C[C@@H]1CC[C@@H]1[C@@H]2CC[C@]2(C)C(=O)CC[C@@H]12,–,-4.22%
Cc1ncc(CNC(=O)N(CCCl)N=O)c(N)n1,–,-5.65% [at 42.5 µM]
